Growth data for 13 compounds are collected here from PubChem BioAssay (NCI).

Among the test systems are HCT-15 colon; HT29 colon; SNB-75 CNS; SNB-19 CNS; U251 CNS; PC-3 prostate; SK-MEL-5 melanoma; UACC-62 melanoma; LOX IMVI melanoma; SK-MEL-28 melanoma.
What all share (experiment): NCI-60 one-dose screen, 48 h (100 = growth as untreated, 0 = no growth, -100 = all killed)
Conditions in all cases: 10 µM unless noted

Compounds without any hit were thinned out: in the full panel of roughly 83,000, 20% have a hit.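 Results are percent growth after 48 hours of single-concentration exposure. 100 means growth as in untreated cells, lower positive values show inhibition; negative values down to -100 show cell death.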 A number with no mark means an inactive call. Calls of active or inactive are those of the source. Rule for the calls: active = growth percent below 10; inactive = the rest.

On to `O=C(NNC(=S)NCCc1ccccc1)c1ccc(OCc2nc3ccc(Cl)cc3[nH]2)cc1`, for which the growth in the experiment on HCT-15 colon was 66.9%; in the experiment on HT29 colon, 100%; in the experiment with SNB-75 CNS, 128%; in the experiment with SNB-19 CNS, 75.6%; in the experiment on U251 CNS, 88.2%; with PC-3 prostate, 67.1%. Further, the growth in the experiment with SK-MEL-5 melanoma is 41.6%; in the experiment on UACC-62 melanoma, 63.3%; in the experiment on LOX IMVI melanoma it was 80.4%; with SK-MEL-28 melanoma, 101%.
Regarding `O=C(CSc1nc2ccccc2c(=O)[nH]1)Nc1ccccc1C(=O)O`, the growth with HCT-15 colon is 86.6%; in the experiment with HT29 colon it was 124%; with SNB-75 CNS, 139%; with SNB-19 CNS it was 95.7%; in the experiment on U251 CNS it was 101%; in the experiment with PC-3 prostate it was 110%. The growth is 94.9% in the experiment with SK-MEL-5 melanoma, 84.8% in the experiment with UACC-62 melanoma, 84.8% with LOX IMVI melanoma and 93.7% in the experiment with SK-MEL-28 melanoma.
For `COc1cc(C2CC(c3ccc(Cl)cc3)=Nc3c(N)nc(N)nc3N2)ccc1Oc1nc(Nc2ccc(F)cc2)nc(N(C)C)n1` (stereo not given), the growth with HCT-15 colon is 25.1%; in the experiment on HT29 colon, 14.3%; in the experiment on SNB-75 CNS, 33.7%; in the experiment on SNB-19 CNS, 47.7%; with U251 CNS, 45%; in the experiment with PC-3 prostate, 21.9%. For the same compound, the growth in the experiment on SK-MEL-5 melanoma is 17.9%; in the experiment with UACC-62 melanoma, 84.4%; in the experiment on LOX IMVI melanoma, 16%; in the experiment with SK-MEL-28 melanoma, 75.6%.
Consider `O=C(c1cc2cc(OCCCN3CCC3)ccc2[nH]1)N1C[C@@H](CCl)c2c1cc(OCc1ccccc1)c1ccccc21`, for which the growth was -21.1% (active) in the experiment with HCT-15 colon; -25.2% (active) with HT29 colon; -79.5% (active) in the experiment on SNB-75 CNS; -12.1% (active) in the experiment on SNB-19 CNS; -80.7% (active) in the experiment with U251 CNS; -21.4% (active) with PC-3 prostate. In addition, the growth in the experiment on SK-MEL-5 melanoma was -23.2% (active); with UACC-62 melanoma, -82.6% (active); in the experiment with LOX IMVI melanoma it was -94.2% (active); with SK-MEL-28 melanoma it was -45.8% (active).
Take `CCc1ccc(SC2c3cc(OC)ccc3Oc3nc(N)c(C#N)c(N)c32)cc1` (stereo not given): the growth was -45% (active) in the experiment with HCT-15 colon; -60.5% (active) in the experiment with HT29 colon; -21.3% (active) in the experiment with SNB-75 CNS; 0.536% (active) in the experiment with SNB-19 CNS; -13.4% (active) in the experiment with U251 CNS; 3.3% (active) in the experiment on PC-3 prostate. The growth with SK-MEL-5 melanoma is -95.9% (active); with UACC-62 melanoma, -80.7% (active); with LOX IMVI melanoma, -62.2% (active); in the experiment on SK-MEL-28 melanoma, 0.874% (active).
In the case of `Cn1cc(-c2cc3nc(-c4c[nH]c5ccccc45)cc(N)n3n2)c2ccccc21`, the growth in the experiment on HCT-15 colon is -73% (active); in the experiment on HT29 colon, -65.3% (active); in the experiment on SNB-75 CNS, 91.6%; in the experiment with SNB-19 CNS, 18.6%; in the experiment on U251 CNS, -91.1% (active); with PC-3 prostate, -69.7% (active). The growth in the experiment with SK-MEL-5 melanoma is 8.15% (active); with UACC-62 melanoma it was -88.5% (active); with LOX IMVI melanoma, -77.8% (active); in the experiment with SK-MEL-28 melanoma, -97.8% (active).
On to `COc1cc(C2C(C(=O)OCc3ccccc3)=C(C)Nc3nc4ccccc4n32)cc(OC)c1OC` (stereo not given), for which the growth in the experiment with HCT-15 colon was 24.8%; in the experiment with HT29 colon, 37.3%; in the experiment on SNB-75 CNS, -38.3% (active); in the experiment with SNB-19 CNS it was 20.4%; in the experiment with U251 CNS, 27%; with PC-3 prostate, 51.7%. For the same compound, the growth in the experiment with SK-MEL-5 melanoma is 17.3%; with UACC-62 melanoma it was 2.04% (active); in the experiment on LOX IMVI melanoma, 12.2%; in the experiment on SK-MEL-28 melanoma, 33.9%.
With `COc1cc(CNC(=O)C[C@H](C)CCC=C(C)C)ccc1OCc1cn(-c2ccc(Cl)c(Cl)c2)nn1`, the growth was 29.4% in the experiment with HCT-15 colon; 78.3% in the experiment with HT29 colon; 47.2% with SNB-75 CNS; 81.3% in the experiment with SNB-19 CNS; 48.2% in the experiment on U251 CNS; 65.9% with PC-3 prostate. For the same compound, the growth in the experiment with SK-MEL-5 melanoma was 71.9%; with UACC-62 melanoma it was 69.3%; with LOX IMVI melanoma, 50.6%; with SK-MEL-28 melanoma, 89.3%.
Consider `CN(C)c1nc(NCCNS(=O)(=O)c2ccc(C(=O)/C=C/c3ccc(Cl)cc3)cc2)nc(N2CCOCC2)n1`, for which the growth in the experiment with HCT-15 colon was -53% (active); in the experiment with HT29 colon, -80.6% (active); in the experiment on SNB-75 CNS it was 45.4%; in the experiment with SNB-19 CNS, 60%; in the experiment on U251 CNS it was -92% (active); in the experiment with PC-3 prostate, 21.1%. For the same compound, the growth was 46.2% in the experiment with SK-MEL-5 melanoma, 52.5% in the experiment with UACC-62 melanoma, -94.3% (active) with LOX IMVI melanoma and 76.6% in the experiment on SK-MEL-28 melanoma.
Take `CCCCCCCOc1ccc(S(=O)(=O)Nc2ccc(C)c(F)c2C(=O)O)cc1`: the growth was 79.4% in the experiment on HCT-15 colon; 121% with HT29 colon; 104% with SNB-75 CNS; 89.4% with SNB-19 CNS; 91.4% in the experiment on U251 CNS; 91% with PC-3 prostate. Further, the growth in the experiment with SK-MEL-5 melanoma is 96.7%; in the experiment on UACC-62 melanoma, 90.6%; in the experiment on LOX IMVI melanoma, 98.9%; in the experiment on SK-MEL-28 melanoma it was 117%.
For the compound `O=C(N/N=C/c1occc1Br)c1[nH]c2ccc(Br)cc2c1-c1ccccc1`, the growth with HCT-15 colon was -78% (active); in the experiment on HT29 colon it was -68.7% (active); in the experiment with SNB-75 CNS, -78.2% (active); in the experiment with SNB-19 CNS it was -97.1% (active); with U251 CNS, -82.6% (active); with PC-3 prostate, -51.3% (active). The growth was -97.6% (active) in the experiment with SK-MEL-5 melanoma, -95% (active) in the experiment on UACC-62 melanoma, -100% (active) with LOX IMVI melanoma and -96.5% (active) with SK-MEL-28 melanoma.
Regarding `O=C(c1ccc(O)cc1)C1[C@H](c2ccc(Cl)cc2)[C@@H](c2ccccc2)NC12C(=O)Nc1ccccc12` (stereo not given in full), the growth was -70.8% (active) with HCT-15 colon; -66.3% (active) in the experiment with HT29 colon; 43.5% in the experiment on SNB-75 CNS; 13.2% in the experiment with SNB-19 CNS; -0.272% (active) in the experiment with U251 CNS; 1.61% (active) in the experiment with PC-3 prostate. Besides, the growth with SK-MEL-5 melanoma was -92.9% (active); in the experiment with UACC-62 melanoma, -22.4% (active); in the experiment on LOX IMVI melanoma, -100% (active); in the experiment with SK-MEL-28 melanoma it was 17.9%.
As for `O=C(NC(=S)N1CCN(c2ncnc3c2cnn3-c2ccccc2)CC1)c1ccc(F)cc1`, the growth in the experiment with HCT-15 colon was 49.9%; in the experiment with HT29 colon, 78%; in the experiment with SNB-75 CNS, 53.7%; in the experiment on SNB-19 CNS it was 84.9%; in the experiment on U251 CNS, 85.9%; in the experiment on PC-3 prostate, 71.9%. Also, the growth in the experiment on SK-MEL-5 melanoma was 56%; in the experiment with UACC-62 melanoma, 74.2%; in the experiment on LOX IMVI melanoma it was 63.4%; in the experiment on SK-MEL-28 melanoma, 85.6%.
